FAS-TE inh: FAS thioesterase (human) inhibition; P49327; 360,000 tested, 0.67% active; inhibition, % at 15 µM; recombinant FAS-TE, OMFH fluorogenic substrate, fluorescence endpoint; AID 602261;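 active = compounds whose normalised, plate-corrected inhibition of enzyme fluorescence in the single-dose primary screen is 50% or more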
Target sequence (P49327 whole entry, looked up): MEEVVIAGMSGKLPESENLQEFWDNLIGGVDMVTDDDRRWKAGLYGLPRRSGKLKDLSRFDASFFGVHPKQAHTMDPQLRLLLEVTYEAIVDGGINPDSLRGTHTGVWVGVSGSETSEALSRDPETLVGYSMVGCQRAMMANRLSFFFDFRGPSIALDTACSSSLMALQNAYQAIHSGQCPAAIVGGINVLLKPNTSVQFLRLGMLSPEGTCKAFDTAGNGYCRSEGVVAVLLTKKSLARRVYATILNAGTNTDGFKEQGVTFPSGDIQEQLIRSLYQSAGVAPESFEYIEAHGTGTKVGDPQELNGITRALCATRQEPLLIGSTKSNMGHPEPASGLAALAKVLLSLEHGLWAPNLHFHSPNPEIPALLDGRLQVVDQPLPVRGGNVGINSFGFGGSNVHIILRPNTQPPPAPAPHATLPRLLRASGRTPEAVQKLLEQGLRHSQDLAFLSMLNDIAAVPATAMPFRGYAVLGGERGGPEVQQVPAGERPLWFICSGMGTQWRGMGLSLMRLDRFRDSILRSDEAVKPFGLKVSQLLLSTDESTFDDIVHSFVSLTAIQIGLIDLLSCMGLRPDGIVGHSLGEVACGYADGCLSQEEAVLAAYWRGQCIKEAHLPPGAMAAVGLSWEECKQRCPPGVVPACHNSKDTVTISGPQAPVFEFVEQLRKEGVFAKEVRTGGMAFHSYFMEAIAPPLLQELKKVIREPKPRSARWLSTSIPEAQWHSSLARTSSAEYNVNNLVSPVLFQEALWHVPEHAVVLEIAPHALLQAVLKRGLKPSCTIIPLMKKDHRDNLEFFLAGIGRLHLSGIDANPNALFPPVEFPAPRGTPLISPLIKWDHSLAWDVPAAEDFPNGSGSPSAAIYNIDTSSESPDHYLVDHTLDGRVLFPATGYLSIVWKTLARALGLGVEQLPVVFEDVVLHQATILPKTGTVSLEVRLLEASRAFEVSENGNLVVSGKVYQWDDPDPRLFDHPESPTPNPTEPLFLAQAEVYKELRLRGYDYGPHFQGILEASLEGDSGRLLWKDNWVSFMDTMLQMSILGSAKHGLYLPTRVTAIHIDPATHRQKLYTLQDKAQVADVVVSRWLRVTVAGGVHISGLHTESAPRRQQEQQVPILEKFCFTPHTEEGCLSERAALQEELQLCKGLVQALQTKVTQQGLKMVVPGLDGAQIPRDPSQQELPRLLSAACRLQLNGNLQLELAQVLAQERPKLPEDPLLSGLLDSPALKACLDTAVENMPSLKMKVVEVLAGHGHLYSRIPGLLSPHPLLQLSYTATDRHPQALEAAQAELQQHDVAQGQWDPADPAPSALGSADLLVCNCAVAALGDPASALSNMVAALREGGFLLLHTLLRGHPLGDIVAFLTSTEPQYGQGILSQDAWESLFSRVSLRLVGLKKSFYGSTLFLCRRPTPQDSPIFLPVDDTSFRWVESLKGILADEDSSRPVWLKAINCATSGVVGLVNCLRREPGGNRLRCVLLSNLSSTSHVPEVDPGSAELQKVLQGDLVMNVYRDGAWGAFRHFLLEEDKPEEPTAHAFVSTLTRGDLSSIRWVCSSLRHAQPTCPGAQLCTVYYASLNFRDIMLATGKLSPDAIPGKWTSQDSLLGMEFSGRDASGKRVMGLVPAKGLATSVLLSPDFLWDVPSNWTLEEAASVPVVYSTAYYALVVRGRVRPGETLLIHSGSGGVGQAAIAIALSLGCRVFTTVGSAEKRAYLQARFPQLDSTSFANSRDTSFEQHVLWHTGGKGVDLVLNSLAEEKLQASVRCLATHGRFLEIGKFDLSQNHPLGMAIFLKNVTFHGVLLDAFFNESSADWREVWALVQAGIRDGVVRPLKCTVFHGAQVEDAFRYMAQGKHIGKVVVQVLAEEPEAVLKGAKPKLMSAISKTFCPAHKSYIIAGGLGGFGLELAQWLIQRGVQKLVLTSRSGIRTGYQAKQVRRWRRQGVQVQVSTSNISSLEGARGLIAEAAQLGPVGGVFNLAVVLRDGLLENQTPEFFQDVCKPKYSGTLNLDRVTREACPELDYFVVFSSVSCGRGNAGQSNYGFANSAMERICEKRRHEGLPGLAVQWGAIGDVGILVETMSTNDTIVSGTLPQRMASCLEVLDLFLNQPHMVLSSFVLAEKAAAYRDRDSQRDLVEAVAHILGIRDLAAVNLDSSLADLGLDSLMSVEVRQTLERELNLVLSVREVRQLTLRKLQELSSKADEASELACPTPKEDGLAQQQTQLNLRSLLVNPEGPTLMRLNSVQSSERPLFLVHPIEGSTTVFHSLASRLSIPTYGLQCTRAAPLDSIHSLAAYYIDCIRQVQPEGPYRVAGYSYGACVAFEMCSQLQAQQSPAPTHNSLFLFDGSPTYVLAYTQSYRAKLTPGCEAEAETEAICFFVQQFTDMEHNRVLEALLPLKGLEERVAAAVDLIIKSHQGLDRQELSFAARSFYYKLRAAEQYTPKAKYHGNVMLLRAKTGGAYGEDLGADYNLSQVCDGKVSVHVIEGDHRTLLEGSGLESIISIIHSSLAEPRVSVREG
NPR2 activator: GC-B (human) receptor activation. activation, % at 10 µM. HEK293-GC-B cells, CNP EC30, cGMP TR-FRET; 0% at EC30 CNP, 100% saturating CNP. P20594. AID 1920062. 370,000 tested, 0.11% active;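 active = activation at 10 µM reaching about 35% in either raw or pattern-adjusted values, limit read from the data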
NPR1 activator: GC-A (human) enzyme activation; 370,000 tested, 0.14% active; activation, % at 10 µM; AID 1671463; HEK293 GC-A cells, cGMP TR-FRET, EC30 ANP; 0% at EC30 ANP, 100% saturating ANP; in the data active = activation above about 40%
ADAM10 inh: inhibitors of human ADAM10; inhibition, % at 7 µM; O14672; 370,000 tested, 0.62% active; recombinant ADAM10, EDANS/DABCYL FRET peptide cleavage, 3 h; AID 720582;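 active = inhibition above a per-campaign cutoff equal to the mean of compounds falling between control-based bounds plus 3 SD, cut at about 20% in these data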
ADAM17 inh: inhibitors of human ADAM17; P78536; recombinant ADAM17, EDANS/DABCYL FRET peptide cleavage; inhibition, % at 6.95 µM; 370,000 tested, 0.83% active;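 active = inhibition above the mean of compounds lying between control limits plus 3 SD, set per campaign, cut at about 8.5% in these data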
ADAM10 confirm: human ADAM10 inhibition, confirmation; shares compounds with ADAM10 inh; ADAM10 QFRET peptide cleavage, EDANS fluorescence; inhibition, % at 6.95 µM; 2,100 tested, 1% active;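 active = inhibition above about 20% chosen separately for each screening run, limit read from the data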
ADAM17 counter: ADAM17 inhibition, counter-screen for ADAM10 exosite hits; shares compounds with ADAM10 inh; ADAM17 QFRET peptide cleavage, EDANS fluorescence; inhibition, % at 6.95 µM; 2,100 tested, 0.5% active; AID 743214;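 active = mean triplicate inhibition above the solvent-only control wells' mean plus 3 SD, cut at about 12% in these data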
ADAM10 counter: inhibits human ADAM10 in ADAM17 exosite counter-screen. shares compounds with ADAM17 inh. recombinant ADAM10, EDANS/DABCYL FRET peptide cleavage, 3 h. inhibition, % at 6.95 µM. 2,900 tested, 47% active. AID 743256;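 active = mean inhibition over the triplicate runs exceeds the activity threshold set in the earlier primary screen, cut at about 20% in these data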
ADAM17 confirm: human ADAM17 inhibition, confirmation; inhibition, % at 6.95 µM; shares compounds with ADAM17 inh; recombinant ADAM17, EDANS/DABCYL QFRET peptide cleavage; 2,900 tested, 65% active; AID 743257;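 active = mean inhibition across replicates above the hit cutoff set in the primary screen, cut at about 8.5% in these data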
Hits are given with their value. An excerpt weighted towards active compounds, which were near 2% of everything screened.

For CC(C)C[C@H](NC(=O)c1nc[nH]c1C(=O)NCc1ccccc1)C(=O)OC(C)(C)C the results were FAS-TE inh inactive, NPR2 activator inactive, NPR1 activator inactive, ADAM10 inh 22, ADAM17 inh inactive, ADAM10 confirm inactive and ADAM17 counter inactive.
Screening COC(=O)[C@]12C[C@H](CC(=O)NCCC(C)C)C(=O)N(Cc3ccccc3)C1=C[C@H](COCc1ccccc1)O[C@@H]2C returned NPR2 activator inactive, NPR1 activator inactive, ADAM10 inh inactive and ADAM17 inh inactive.
For COc1cc(/C=N/NC(=O)COc2cccc(F)c2)ccc1OS(=O)(=O)c1ccc(C)cc1 the results were FAS-TE inh inactive, NPR2 activator inactive, NPR1 activator inactive, ADAM10 inh 25, ADAM17 inh 13, ADAM10 confirm inactive, ADAM17 counter inactive, ADAM10 counter 24 and ADAM17 confirm 16.
For O=C1CCCN1c1ccc(S(=O)(=O)Oc2cccc(Cl)c2)cc1[N+](=O)[O-] the results were FAS-TE inh inactive, NPR2 activator inactive, NPR1 activator inactive, ADAM10 inh 20, ADAM17 inh 9.7, ADAM10 confirm inactive, ADAM17 counter inactive, ADAM10 counter inactive and ADAM17 confirm inactive.
`O=C(OCCN1CCN(C2CN(Cc3cn(Cc4cccc(F)c4)nn3)S(=O)(=O)C2)CC1)c1cc2ccccc2o1` (centres undefined) gave NPR2 activator inactive, NPR1 activator inactive, ADAM10 inh inactive and ADAM17 inh inactive.
For CCc1nc2ccc(C(=O)Nc3cccc(NS(C)(=O)=O)c3)cn2c1N(CC)Cc1cccc(Br)c1 the results were FAS-TE inh inactive, NPR2 activator inactive, NPR1 activator inactive, ADAM10 inh 36, ADAM17 inh 15, ADAM10 confirm inactive, ADAM17 counter inactive, ADAM10 counter 23 and ADAM17 confirm 13.
CC(CCc1ccc(O)cc1)NCCC(c1ccccc1)c1ccccc1 (centres undefined) was read as FAS-TE inh inactive, NPR2 activator inactive, NPR1 activator inactive, ADAM10 inh inactive and ADAM17 inh inactive.
Brc1ccc(CSc2nnc(-c3ccccn3)n2Cc2ccco2)cc1 was read as FAS-TE inh inactive, NPR2 activator inactive, NPR1 activator inactive, ADAM10 inh inactive and ADAM17 inh inactive.
CCCCCN1CCCCC(NC(=O)c2ccccc2C)C1=O (centres undefined) was read as NPR2 activator inactive, NPR1 activator inactive, ADAM10 inh inactive and ADAM17 inh inactive.
Screening COc1ncc(-c2cc(C(C)=O)c3n(c2=O)CCC3)c(OC)n1 returned NPR2 activator inactive, NPR1 activator inactive, ADAM10 inh inactive and ADAM17 inh inactive.
For CCCCNC(=O)NS(=O)(=O)c1ccc(NC(=O)CSc2ncnc3scc(-c4ccc(C)cc4)c23)cc1 the results were NPR2 activator inactive, NPR1 activator inactive, ADAM10 inh inactive and ADAM17 inh inactive.
For CC(C)c1ccc(Nc2nc(NCc3ccco3)nc(N3CCOCC3)n2)cc1 the results were FAS-TE inh inactive, NPR2 activator inactive, NPR1 activator inactive, ADAM10 inh 31, ADAM17 inh 12, ADAM10 confirm inactive, ADAM17 counter inactive, ADAM10 counter 23 and ADAM17 confirm 13.
`CCOc1ccc(S(=O)(=O)N(CC(=O)Nc2cc(C)on2)Cc2ccccc2Cl)cc1` gave FAS-TE inh inactive, NPR2 activator inactive, NPR1 activator inactive, ADAM10 inh 29, ADAM17 inh 16, ADAM10 confirm inactive, ADAM17 counter inactive, ADAM10 counter inactive and ADAM17 confirm inactive.
`Cc1ccc(S(=O)(=O)Nc2ccc3c(c2)n(C)c(=O)n3C)c(C)c1` gave FAS-TE inh inactive, NPR2 activator inactive, NPR1 activator inactive, ADAM10 inh inactive and ADAM17 inh inactive.
CC(C)(C)OC(=O)N1CCCC(C(=O)Nc2cccc(C(=O)NCCCCc3ccccc3)c2)C1 (centres undefined) was read as FAS-TE inh inactive, NPR2 activator inactive, NPR1 activator inactive, ADAM10 inh 22, ADAM17 inh 13, ADAM10 confirm inactive, ADAM17 counter inactive, ADAM10 counter inactive and ADAM17 confirm 12.
`COCCCNC(=O)CCn1c(=O)c2ccccc2n(Cc2cccc([N+](=O)[O-])c2)c1=O` gave FAS-TE inh inactive, NPR2 activator inactive, NPR1 activator inactive, ADAM10 inh inactive and ADAM17 inh inactive.
For Cc1cc(C)cc(-n2c(SC(C)C(=O)NCc3ccc4c(c3)OCO4)nc3ccccc3c2=O)c1 (centres undefined) the results were FAS-TE inh inactive, NPR2 activator inactive, NPR1 activator inactive, ADAM10 inh 23, ADAM17 inh 11, ADAM10 confirm inactive, ADAM17 counter inactive, ADAM10 counter inactive and ADAM17 confirm 11.
CCN(CC)S(=O)(=O)c1cccc(NC(=O)Nc2cccc(C(F)(F)F)c2)c1 was read as FAS-TE inh inactive, NPR2 activator inactive, NPR1 activator inactive, ADAM10 inh 30, ADAM17 inh 11, ADAM10 confirm inactive, ADAM17 counter inactive, ADAM10 counter 55 and ADAM17 confirm 29.
For Cc1noc(C)c1COc1ccccc1C(=O)N(C)CC(=O)Nc1ccc(Cl)c(Cl)c1 the results were FAS-TE inh inactive, NPR2 activator inactive, NPR1 activator inactive, ADAM10 inh 23, ADAM17 inh 9.9, ADAM10 confirm inactive, ADAM17 counter inactive, ADAM10 counter 32 and ADAM17 confirm 13.
COc1cccc(NC(=O)Nc2nc3ncccn3c2-c2ccc(C(F)(F)F)cc2)c1 was read as NPR2 activator inactive, NPR1 activator inactive, ADAM10 inh inactive and ADAM17 inh inactive.
`O=C(CSc1nnc(-c2ccccc2)n1Cc1ccco1)Nc1ccc(OCc2ccccc2)cc1` gave NPR2 activator inactive, NPR1 activator inactive, ADAM10 inh 37, ADAM17 inh 10.0, ADAM10 confirm inactive, ADAM17 counter inactive, ADAM10 counter 21 and ADAM17 confirm 14.
Cc1ccc(C)c(NC(=O)c2cc(-c3ccc(Cl)cc3)nc3ccccc23)c1 was read as NPR2 activator inactive, NPR1 activator inactive, ADAM10 inh inactive and ADAM17 inh inactive.
`CCc1nc2ccc(C(=O)Nc3cccc(OC)c3)cn2c1N(CC)Cc1cccc(Br)c1` gave FAS-TE inh inactive, NPR2 activator inactive, NPR1 activator inactive, ADAM10 inh 22, ADAM17 inh 11, ADAM10 confirm inactive, ADAM17 counter inactive, ADAM10 counter 27 and ADAM17 confirm 12.
